Records with an inconclusive call do not appear. Activity calls are given as the source filed them. Unless noted, calls come from the whole dose curve; as a rule, active = well fitted curve in the direction sought with a large enough effect; inconclusive = small, poorly fitted or top-dose-only effect, or another doubt; inactive = no such curve, though single readings can be large; an effect the other way counts as inactive or inconclusive.
Experiments:
[1] = P-glycoprotein substrates identified in KB-3-1 adenocarcinoma cell line, qHTS therapeutic library screen (AID 1346986); note: nearly all actives have a fitted effect of over 60% in size;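 note: potency is the fitted concentration of half-maximal effect; potency is for cytotoxicity meaning loss of cell viability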
Procedure, shortened: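 Compounds were tested in dose-response against KB-3-1 and KB-8-5-11 cells at 37 degree C for 72 h, and viability was measured by luminescence. AC50 values came from curve fitting with class-based activity calls.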

[2] = NS1 protein of Zika virus - qHTS assay to identify small molecule inhibitors in human HEK 293 cells (AID 1347053); note: nearly all actives have a fitted effect of over 55% in size; note: potency is the fitted concentration of half-maximal effect
Procedure, shortened: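 Inhibition of NS1 expression was scored in HEK 293 cells given compound 1 h ahead of MR766 virus (MOI = 0.5). Following 24 h at 37 C, two anti-NS1 antibodies generated a TR-FRET signal, scaled between uninfected and infected controls.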

[3] = qHTS of pediatric cancer cell lines to identify multiple opportunities for drug repurposing: Primary screen for TC32 cells (AID 1347089); note: nearly all actives have a fitted effect of over 60% in size; note: potency is the fitted concentration of half-maximal effect
Procedure, shortened: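 Luminescent CellTiter-Glo read-out of metabolically active TC32 cells after 48 h compound exposure. Primary: MIPE 11-point, 0.78 nM–46 µM; NPC 8-point, 0.59 nM–46 µM. Confirmatory: 11-point dilutions.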

[4] = qHTS of pediatric cancer cell lines to identify multiple opportunities for drug repurposing: Primary screen for DAOY cells (AID 1347090); note: nearly all actives have a fitted effect of over 55% in size; note: potency is the fitted concentration of half-maximal effect
Procedure, shortened: (§1)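 Viability measured as metabolically active cells via CellTiter-Glo luminescence following 48 hours of compound exposure, 11-point dilutions in confirmatory testing. 500-1,000 cells/well plated 5 hours before dosing; controls were DMSO and 2.3 µM bortezomib.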

[5] = qHTS of pediatric cancer cell lines to identify multiple opportunities for drug repurposing: Primary screen for SJ-GBM2 cells (AID 1347091); note: potency is the fitted concentration of half-maximal effect
Procedure, shortened: as §1

[6] = P-glycoprotein substrates identified in KB-8-5-11 adenocarcinoma cell line, qHTS therapeutic library screen (AID 1346987); note: nearly all actives have a fitted effect of over 65% in size; note: potency is the fitted concentration of half-maximal effect
Procedure, shortened: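 P-gp-mediated resistance screen: KB-8-5-11 cells treated 72 h with compounds in dose-response. CellTiter-Glo viability.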

[7] = Natriuretic polypeptide receptor (hNpr1) antagonism - Pilot counterscreen GloSensor control cell line (AID 1347045; calls by dose curve; note: series mostly up to about 38 µM)
Procedure, shortened: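 This counterscreen uses HEK293 cells expressing the GIP/pGS-40F cGMP biosensor. Compound-treated cells are challenged with 50 uM sodium nitroprusside, and the luciferase signal is compared before and after stimulation.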

[8] = molecular target: Atrial natriuretic peptide receptor 1 (Homo sapiens) (UniProt P16066); assay: Natriuretic polypeptide receptor (hNpr1) antagonism - Pilot screen (AID 1347049; calls by dose curve;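 note: agonist-evoked cGMP luminescence read 20 min after hNppA addition; series mostly up to about 58 µM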)
Chain of Atrial natriuretic peptide receptor 1 (Homo sapiens) (P16066 whole entry, looked up): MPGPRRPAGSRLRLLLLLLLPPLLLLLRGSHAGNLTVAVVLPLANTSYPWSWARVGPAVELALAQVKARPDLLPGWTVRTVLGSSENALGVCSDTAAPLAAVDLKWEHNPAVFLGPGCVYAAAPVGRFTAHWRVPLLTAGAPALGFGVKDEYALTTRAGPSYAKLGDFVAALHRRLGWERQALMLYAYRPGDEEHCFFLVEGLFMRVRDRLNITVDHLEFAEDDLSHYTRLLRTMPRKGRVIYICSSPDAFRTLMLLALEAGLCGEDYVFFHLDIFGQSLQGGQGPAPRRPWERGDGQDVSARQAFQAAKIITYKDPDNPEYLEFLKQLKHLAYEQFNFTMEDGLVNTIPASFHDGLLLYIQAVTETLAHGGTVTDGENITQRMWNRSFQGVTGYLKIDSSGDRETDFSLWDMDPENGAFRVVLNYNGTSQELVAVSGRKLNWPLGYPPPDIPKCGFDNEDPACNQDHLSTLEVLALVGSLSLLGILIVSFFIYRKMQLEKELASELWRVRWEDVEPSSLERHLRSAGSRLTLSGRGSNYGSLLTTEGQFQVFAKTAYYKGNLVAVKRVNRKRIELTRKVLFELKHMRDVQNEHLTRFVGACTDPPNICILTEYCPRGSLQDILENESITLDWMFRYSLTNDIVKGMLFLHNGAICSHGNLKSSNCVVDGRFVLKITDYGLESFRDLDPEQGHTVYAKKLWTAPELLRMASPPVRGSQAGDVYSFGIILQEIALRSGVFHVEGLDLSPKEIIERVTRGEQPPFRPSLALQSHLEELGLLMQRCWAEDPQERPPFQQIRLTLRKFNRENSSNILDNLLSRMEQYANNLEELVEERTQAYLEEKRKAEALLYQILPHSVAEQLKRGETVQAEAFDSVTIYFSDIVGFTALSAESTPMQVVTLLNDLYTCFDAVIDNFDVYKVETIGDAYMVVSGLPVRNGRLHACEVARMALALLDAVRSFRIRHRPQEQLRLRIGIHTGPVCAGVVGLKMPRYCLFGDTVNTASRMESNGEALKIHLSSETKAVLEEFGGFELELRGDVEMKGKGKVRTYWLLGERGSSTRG
Procedure, shortened: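 HEK293 cells expressing hNpr1 and GloSensor cGMP luciferase, 1500/well, loaded with 2% GloSensor reagent 2 h, compound 30 min at room temperature; luminescence read before and 20 min after 0.1 nM hNppA stimulation.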

[9] = molecular target: Atrial natriuretic peptide receptor 2 (Homo sapiens) (UniProt P20594); assay: Natriuretic polypeptide receptor (hNpr2) antagonism - Pilot subtype selectivity assay (AID 1347050; calls by dose curve)
Chain of Atrial natriuretic peptide receptor 2 (Homo sapiens) (P20594 whole entry, looked up): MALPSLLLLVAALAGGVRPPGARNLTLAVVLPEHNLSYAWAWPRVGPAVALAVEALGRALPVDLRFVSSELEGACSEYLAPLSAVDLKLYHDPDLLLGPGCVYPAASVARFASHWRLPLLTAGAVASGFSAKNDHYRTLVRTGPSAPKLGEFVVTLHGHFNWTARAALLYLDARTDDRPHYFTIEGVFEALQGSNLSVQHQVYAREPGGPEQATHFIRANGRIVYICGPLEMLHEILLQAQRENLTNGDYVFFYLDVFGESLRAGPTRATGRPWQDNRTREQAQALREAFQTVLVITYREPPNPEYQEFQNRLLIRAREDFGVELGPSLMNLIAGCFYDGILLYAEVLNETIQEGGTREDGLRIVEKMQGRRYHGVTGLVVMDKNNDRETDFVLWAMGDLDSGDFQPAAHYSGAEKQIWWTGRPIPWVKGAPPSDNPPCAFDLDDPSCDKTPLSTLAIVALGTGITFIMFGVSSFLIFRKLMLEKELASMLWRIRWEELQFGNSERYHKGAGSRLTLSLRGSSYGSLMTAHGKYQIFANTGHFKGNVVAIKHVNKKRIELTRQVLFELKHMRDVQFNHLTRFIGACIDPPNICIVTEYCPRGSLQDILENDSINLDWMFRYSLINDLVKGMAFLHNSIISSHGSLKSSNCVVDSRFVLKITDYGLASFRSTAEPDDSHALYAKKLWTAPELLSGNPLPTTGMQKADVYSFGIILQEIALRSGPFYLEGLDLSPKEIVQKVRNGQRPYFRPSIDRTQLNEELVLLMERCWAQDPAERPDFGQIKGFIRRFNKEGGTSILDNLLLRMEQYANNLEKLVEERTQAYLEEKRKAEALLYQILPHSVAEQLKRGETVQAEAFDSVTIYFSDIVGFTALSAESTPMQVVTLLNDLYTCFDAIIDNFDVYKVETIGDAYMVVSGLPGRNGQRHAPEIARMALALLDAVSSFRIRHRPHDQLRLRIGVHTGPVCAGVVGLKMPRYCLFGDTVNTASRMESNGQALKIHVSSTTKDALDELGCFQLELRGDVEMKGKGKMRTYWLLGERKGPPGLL
Procedure, shortened: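 HEK293 cells expressing hNpr2 and a GloSensor cGMP luciferase sensor, 1500/well, preloaded 2 h with 2% GloSensor reagent, compound 30 min, then 1 nM hNppC for 20 min. Antagonism from luminescence after versus baseline pre-read; LOPAC in 1:5 titrations.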

[10] = molecular target: Parathyroid hormone/parathyroid hormone-related peptide receptor (Homo sapiens) (UniProt Q03431); assay: qHTS for PTHR1 Agonists: Optimization Screen against the NCGC LOPAC library (AID 1347079);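 note: GloSensor cAMP luminescence in HEK-293 GP2 cells expressing human PTHR1 with IBMX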
Chain of Parathyroid hormone/parathyroid hormone-related peptide receptor (Homo sapiens) (Q03431 whole entry, looked up): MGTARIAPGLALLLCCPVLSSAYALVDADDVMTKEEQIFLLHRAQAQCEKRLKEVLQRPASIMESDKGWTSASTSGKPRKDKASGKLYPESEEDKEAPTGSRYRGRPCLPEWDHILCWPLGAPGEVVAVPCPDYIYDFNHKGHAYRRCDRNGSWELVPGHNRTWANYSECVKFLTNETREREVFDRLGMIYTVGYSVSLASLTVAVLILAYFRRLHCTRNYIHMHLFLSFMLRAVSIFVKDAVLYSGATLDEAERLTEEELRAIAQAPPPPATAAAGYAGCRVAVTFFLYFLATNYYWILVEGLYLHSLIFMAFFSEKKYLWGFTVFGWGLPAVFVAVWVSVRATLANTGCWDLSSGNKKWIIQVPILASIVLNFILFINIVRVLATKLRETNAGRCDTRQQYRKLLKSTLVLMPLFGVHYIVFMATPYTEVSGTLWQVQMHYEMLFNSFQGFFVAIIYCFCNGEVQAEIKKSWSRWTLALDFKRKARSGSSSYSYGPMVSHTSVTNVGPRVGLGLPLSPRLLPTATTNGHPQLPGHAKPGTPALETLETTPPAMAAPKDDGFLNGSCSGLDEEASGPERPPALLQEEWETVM
Source text: The goal of the proposed studies is to discover new compounds that act as potent agonists on the parathyroid hormone receptor type-1 (PTHR1). The PTHR1 plays critical roles in maintaining blood calcium and phosphate levels, as well as in controlling bone remodeling. PTHR1 agonists could thus be useful for treating diseases such as hypoparathyroidism and osteoporosis. In the former disease, an agonist drug would help maintain normal blood calcium and phosphate levels under conditions of parathyroid hormone deficiency. In the latter disease, an agonist drug would stimulate new bone formation and thus reduce the risk of fracture, under conditions of bone fragility, as occurs in aging. We performed an optimization assay of the quantitative high-throughput screening (qHTS) for the parathyroid hormone receptor type-1 (PTHR1) against the NCGC LOPAC library collection of […] compounds using a unique HEK-293-derived cell line (GP2) that expresses the PTHR1 and a GloSensor cAMP reporter construct. Increase in signal (activation / agonist) is the desired outcome for compounds of interest. NIH Chemical Genomics Center [NCGC] NIH Molecular Libraries Probe Production Centers Network [MLPCN] MLPCN Grant: P01 DK011794 Assay Submitter (PI): Thomas Gardella PhD, Massachusetts General Hospital
Reagents / Controls: M-PTH (1-15) peptide hormone fragments was provided by the assay provider and was used as a control. Column 1 was treated with M-PTH titration (1:2 dilution) beginning with a final concentration of 10uM. Column 2 was treated with M-PTH final concentration of 10uM. Columns 3 and 4 were treated with DMSO only to assess background and noise signal. Assay Steps: Four microLiter of cells suspension was dispensed in a 1536-well assay plate at a final density of 3000 cells/well. The plates were incubated overnight, after which 4uL of 0.5mM of BloTium Luciferin plus 0.5mM IBMX was added. […] Luminescence signal was obtained using the PerkinElmer ViewLux plate reader after 15min or room temperature incubation.

Measured: Potency

CON=C(C(=O)N[C@@H]1C(=O)N2C(C(=O)O)=C(CSC(=O)c3ccco3)CS[C@H]12)c1csc(N)n1
inactive: [1] | [2] | [3] | [4] | [5]

C=CC(=O)N1CCc2ccc(-n3c(=O)ccc4cnc5ccc(-c6cnn(C)c6)cc5c43)cc21
active: [1] 3.99 µM | [2] 2.96 µM | [3] 9.3 µM | [4] 5.9 µM | [5] 5.9 µM

Cc1noc(-c2ccc(CSCCC(=O)O)cc2)c1NC(=O)OC(C)c1ccccc1Cl (centres undefined)
inactive: [1] | [6] | [2] | [3] | [4] | [5]

O=C1NCCc2[nH]c(-c3ccncc3)cc21
active: [6] 7.43 µM | [2] 9.35 µM | [3] 11.7 µM | [4] 4.69 µM

C[C@H](O)[C@@H]1C(=O)N2C(C(=O)O)=C(S[C@@H]3CN[C@H](CNS(N)(=O)=O)C3)[C@@H](C)[C@@H]12
inactive: [1] | [6] | [3] | [4] | [5]

COc1cc(C)c(Sc2cnc(NC(=O)c3ccc(CNC(C)C(C)(C)C)cc3)s2)cc1C(=O)N1CCN(C(C)=O)CC1 (centres undefined)
active: [3] 20.8 µM | [4] 18.7 µM | [5] 4.69 µM
inactive: [1] | [6]

CC(C)(C)c1nc2c3cc[nH]c(=O)c3c3cc(F)ccc3c2[nH]1
active: [1] 7.31 µM
inactive: [2]

Cn1cc(C=CC(=O)c2cccc(F)c2)cc1C=CC(=O)NO
inactive: [1] | [6] | [2] | [3] | [5]

O=C(NCc1ccccc1)[C@H](Cc1ccccc1)NC(=O)[C@@H]1O[C@@H]1C(=O)NCCc1ccc(O)cc1
inactive: [6] | [2] | [3]

CCCCCCCCCCCCCCCC(=O)OC[C@@H](NC(=O)C(Cl)Cl)[C@H](O)c1ccc([N+](=O)[O-])cc1
inactive: [1] | [6] | [2] | [3] | [4] | [5]

C=CCNc1c(O)cc2c(O)c1C[C@@H](C)C[C@H](OC)[C@@H](O)[C@@H](C)C=C(C)[C@H](OC(N)=O)[C@@H](OC)C=CC=C(C)C(=O)N2
active: [6] 6.62 µM | [3] 1.65 µM
inactive: [2]

O=c1c(O)c(-c2ccc(O)c(O)c2)oc2cc(O)ccc12
active: [6] 13.2 µM
inactive: [2] | [3]

O=c1[nH]c(=O)n([C@H]2C[C@@H](O)[C@@H](CO)O2)cc1C=CBr
inactive: all assays above

Cc1cnn(C)c1C(=O)Nc1cc(Nc2ccc3c(C=Cc4ccccn4)n[nH]c3c2)ccc1F
active: [6] 5.26 µM

Cc1cn([C@@H]2O[C@H](CO)[C@@H](O)[C@H]2F)c(=O)[nH]c1=O
inactive: [1] | [6] | [2] | [3] | [4] | [5]

COC(=O)C1C2CC3c4[nH]c5cc(OC)ccc5c4CCN3CC2CC(OC(=O)c2cc(OC)c(OC)c(OC)c2)C1OC (centres undefined)
inactive: [6] | [2] | [3]

N#CC(=Cc1ccc(O)c(O)c1)C(=O)NCc1ccccc1
inactive: [6] | [2]

COc1ccc([C@@H]2CNC(=O)C2)cc1OC1CCCC1
active: [4] 3.72 µM
inactive: [6] | [2] | [3]

COc1ccc(Nc2cc(-c3cnc(N)nc3)nc(N3CCOCC3)n2)cn1
active: [1] 1.46 µM | [6] 1.48 µM | [2] 16.6 µM | [3] 4.66 µM | [4] 4.69 µM | [5] 4.18 µM

CN[C@H](CC(C)C)C(=O)N[C@H]1C(=O)N[C@@H](CC(N)=O)C(=O)N[C@@H]2C(=O)N[C@H]3C(=O)N[C@H](C(=O)N[C@H](C(=O)O)c4cc(O)cc(O)c4-c4cc3ccc4O)[C@H](O)c3ccc(c(Cl)c3)Oc3cc2cc(c3O[C@@H]2O[C@H](CO)[C@@H](O)[C@H](O)[C@@H]2O[C@H]2C[C@](C)(N)[C@H](O)[C@H](C)O2)Oc2ccc(cc2Cl)[C@H]1O
not listed: [1]
inactive: all other assays above

CC(=O)N[C@H]1[C@@H]([C@H](O)[C@H](O)CO)OC(C(=O)O)=C[C@@H]1N=C(N)N
inactive: [1] | [6] | [2] | [3] | [4] | [5]

C=C1C[C@@]2(O)O[C@@]3(C[C@H]2C(C)C)[C@H](C)CC[C@H]13
inactive: [1] | [6] | [2] | [3] | [4]
